Data from PubChem BioAssay (NCI).
The panel holds about 83,000 compounds, 20% with a hit somewhere; the sample as a whole holds those more often.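 Percent growth is the endpoint: 0 to 100 indicates growth inhibition (40 means 60% inhibition), 0 means no net growth, and negative values indicate cell death.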 A number with no mark means an inactive call. Activity calls are given as the source filed them. The calls were made as follows: active = growth percent below 10; inactive = the rest.

How the values were obtained:
Experiment in all cases: NCI-60 one-dose screen, 48 h (100 = growth as untreated, 0 = no growth, -100 = all killed)
Details in all cases: 10 µM unless noted
SK-MEL-2 melanoma = test system: SK-MEL-2 melanoma
EKVX NSCLC = test system: EKVX NSCLC
SN12C renal = test system: SN12C renal
UO-31 renal = test system: UO-31 renal
TK-10 renal = test system: TK-10 renal
ACHN renal = test system: ACHN renal
CAKI-1 renal = test system: CAKI-1 renal
A498 renal = test system: A498 renal
CCRF-CEM leukemia = test system: CCRF-CEM leukemia
MOLT-4 leukemia = test system: MOLT-4 leukemia
SR leukemia = test system: SR leukemia
OVCAR-8 ovarian = test system: OVCAR-8 ovarian
OVCAR-5 ovarian = test system: OVCAR-5 ovarian
OVCAR-4 ovarian = test system: OVCAR-4 ovarian
SK-OV-3 ovarian = test system: SK-OV-3 ovarian
IGROV1 ovarian = test system: IGROV1 ovarian
OVCAR-3 ovarian = test system: OVCAR-3 ovarian
HS 578T breast = test system: HS 578T breast
NCI/ADR-RES ovarian = test system: NCI/ADR-RES ovarian
RPMI-8226 leukemia = test system: RPMI-8226 leukemia

Compound | growth (SK-MEL-2 melanoma) | growth (EKVX NSCLC) | growth (SN12C renal) | growth (UO-31 renal) | growth (TK-10 renal) | growth (ACHN renal) | growth (CAKI-1 renal) | growth (A498 renal) | growth (CCRF-CEM leukemia) | growth (MOLT-4 leukemia) | growth (SR leukemia) | growth (OVCAR-8 ovarian) | growth (OVCAR-5 ovarian) | growth (OVCAR-4 ovarian) | growth (SK-OV-3 ovarian) | growth (IGROV1 ovarian) | growth (OVCAR-3 ovarian) | growth (HS 578T breast) | growth (NCI/ADR-RES ovarian) | growth (RPMI-8226 leukemia)
Fc1ccc(-c2cnc3nonc3n2)c(F)c1 | 108% | 108% | 107% | 89.1% | 121% | 95.2% | 96.3% | 80.9% | 46.1% | 77.6% | 74.5% | 102% | 96.8% | 93.3% | 92.1% | 108% | 81.5% | 98.1% | 104% | –
CCCCn1cnc2c(SCc3ccc([N+](=O)[O-])cc3)nc(N)nc21 | 91.5% | 103% | 87% | 65.2% | 85% | 87.5% | 87.7% | 86.3% | 86.3% | 24.3% | 37.6% | 90.9% | 91.5% | 76.3% | 116% | 90.3% | 98.4% | 107% | 89.3% | –
Clc1cc(Cl)cc(-c2cnc3nonc3n2)c1 | 98.5% | 102% | 99.4% | 62.3% | 79.9% | 72.6% | 93.5% | 100% | 50.5% | 92.9% | 93.2% | 94.2% | 93.7% | 85.5% | 96.4% | 94.9% | 36% | 102% | 98.9% | –
Cn1cnc([N+](=O)[O-])c1S(=O)(=O)Oc1cccc2ccccc12 | 85% | 97.1% | 79.2% | -31% (active) | 96.3% | 4.28% (active) | -20.9% (active) | 97.6% | -1.53% (active) | 32.8% | 17.5% | 73.3% | 82.3% | 81.3% | 95.8% | 36.9% | -73% (active) | 99.7% | 57.6% | –
CCOC(=O)CCN(CCC(=O)OCC)c1ccccc1 | 96.7% | 115% | 110% | 77.8% | 101% | 100% | 116% | 127% | 61.7% | 96.5% | 104% | 94.5% | 92.2% | 113% | 87.1% | 87.4% | 85.2% | 106% | 105% | –
O=C(c1ccccc1)C(CCc1ccccn1)CCc1ccccn1 | 96.1% | 107% | 95.7% | 75.1% | 97.3% | 106% | 106% | 100% | 95.3% | 99% | 83.3% | 109% | 99.6% | 111% | 95.8% | 93.2% | 103% | 121% | 105% | –
COc1cc(C2CC(c3ccccc3)=NN2C=O)ccc1Oc1nc2c(c(=O)n(C)c(=O)n2C)n1C (stereo unspecified) | 101% | 74.1% | 49% | 62.4% | 110% | 86.9% | 79.4% | 81.3% | 77.9% | 62.2% | 67.4% | 91.3% | 97.6% | 65.3% | 125% | 77.7% | 103% | 75.8% | 57.9% | –
O=C(Cc1ccc([N+](=O)[O-])cc1)Oc1ccccc1 | 102% | 128% | 106% | 77% | 104% | 110% | 117% | 107% | 99.3% | 108% | 96.7% | 107% | 115% | 111% | 110% | 123% | 119% | 109% | 113% | –
COc1cc(/C=N/NC(=O)Cn2c(-c3ccc(C)o3)nc3ccccc32)ccc1OCc1ccccc1 | 94.5% | 75.2% | 95.4% | 61.8% | 93.4% | 85.4% | 82.6% | 78.5% | 80.6% | 50.2% | 74.5% | 81.3% | 88.1% | 90% | 91.7% | 94.3% | 82% | 70.4% | 92.6% | –
Cc1ccc([C@H]2c3[nH]c4ccccc4c3C[C@H]3C(=O)N(CCCCCCC(=O)NO)CC(=O)N23)cc1 | 56.7% | 76.2% | 67.6% | 57.2% | 58.7% | 75.1% | 51.2% | 61.9% | 15.2% | 10.9% | 10.6% | 39.5% | 44.7% | 59.2% | 63.3% | 57.3% | 47% | 52.5% | 94.5% | –
COc1ccccc1/C=N\Nc1ccc([N+](=O)[O-])cn1 | 102% | 92.8% | 109% | 90.8% | 111% | 109% | 90.4% | 106% | 106% | 103% | 104% | 106% | 108% | 115% | 108% | 102% | 117% | 124% | 107% | –
COc1ccc2c(c1)sc1nc(-c3ccccc3)c(-c3cccc4ccccc34)n12 | 27.5% | 28.7% | 44.7% | 47.7% | 37.9% | 49.1% | 29.3% | 0.895% (active) | 22.3% | 27.1% | 10.5% | 19.4% | 44.7% | 65% | 10.5% | 34.4% | -50.3% (active) | 19.8% | 4.62% (active) | –
CC(C)[C@@]12C[C@@H](OC(=O)[C@H]3CO3)[C@@](C)(O1)[C@@H]1CC[C@@H](C)[C@H]1[C@@H]2OC(=O)/C=C/c1ccccc1 | 82.4% | 71.9% | 52.5% | -8.95% (active) | 103% | 23.5% | 46.6% | -61.1% (active) | 81.9% | 72.8% | – | 11.1% | 100% | 92% | 76.5% | 85.7% | 87% | -23.9% (active) | 31.1% | 72.7%
CCN1C(=O)N(CC)C2C1N=C(SC)N2/N=C/C=C/c1ccccc1OC (stereo unspecified) | 26.5% | 23.4% | 26.5% | 41.8% | 46.8% | 23.2% | 25% | 15.1% | 12.5% | 14.7% | 13.3% | 10.9% | 37.2% | 50.5% | 18.9% | 22.2% | -18.9% (active) | 59.2% | -0.869% (active) | –
CCCCCCCCCCCCCC1=NC(C)(C)CN1C(C)C | -66.3% (active) | -2.5% (active) | 9.87% (active) | -65.1% (active) | -73% (active) | -67.2% (active) | -67% (active) | 87.7% | -44.1% (active) | -58.5% (active) | -46.5% (active) | -12.4% (active) | 39.7% | 7.76% (active) | -2.05% (active) | -30.4% (active) | -56.3% (active) | – | -12.4% (active) | –
COc1ccc(/C(C)=N/NC(=O)c2ccc(S(C)(=O)=O)cc2)cc1OC | 101% | 96.3% | 100% | 91.9% | 102% | 108% | 91.6% | 94.1% | 115% | 71.1% | 97.6% | 110% | 106% | 97.7% | 88.4% | 109% | 113% | 100% | 113% | –
O=C(Nc1ccccc1)c1cc2ccccc2s1 | 72.2% | 85.5% | 91.4% | 71.2% | 98.7% | 94.2% | 78.8% | 91.7% | 44.3% | 83.3% | 82.1% | – | 81.7% | 60% | 99.4% | 87.3% | 105% | 98.5% | 94.4% | –
